Values joined by “and” are separate entries in the source; they are usually repeats but may differ in a detail not shown here. Identical values can stand only once. Records with an inconclusive call do not appear. Entries that show only a call come without a potency. The source holds several records for some structures; these can differ, active in one and inactive in another. Active and inactive are the calls of the source. Calls follow the shape of the full dose curve.
experiment: Nuclear factor erythroid 2-related factor 2/antioxidant responsive element (Nrf2/ARE) small molecule agonists: luciferase reporter gene qHTS assay in human keratinocytes (AID 1919969); conditions: KeratinoSens HaCaT ARE-luciferase, luminescence, 24 h; series mostly up to 92.4 µM; also: nearly all actives have a fitted effect of over 35% in size
Excerpt: National Center for Advancing Translational Sciences [NCATS]
Division of Preclinical Innovation [DPI]
U.S. Environmental Protection Agency [EPA]
National Institutes of Environmental Health Sciences [NIEHS]
National Toxicology Program [NTP]
U.S. Food and Drug Administration [FDA]
Oxidative stress has been implicated in the pathogenesis of a variety of diseases ranging from cancer to neurodegeneration. The antioxidant response element (ARE) signaling pathway plays an important role in the amelioration of oxidative stress. The KeratinoSens (Givaudan, Switzerland) is an in vitro test method which quantifies luciferase induction as a measure of activation of Keap1-Nrf2-antioxidationt/electrophile response element (ARE) dependant pathway in HaCaT human keratinocytes stably transfected with a selectable plasmid. The KeratinoSens assay is a cell-based assay with a reporter cell line to detect potential skin sensitizers by their ability to induce the Nrf2/ARE-response. The activation of the report gene under culture conditions can be detected by ONE-Glo Luciferase Assay System (Promega, Madison, WI). This cell line has been used to screen the Tox21 10K compound library to identify agonists that induce oxidative stress. The cytotoxicity of the Tox21 compound library against the KS-ARE cell line was tested in parallel by measuring the cell viability using CellTiter- Fluor assay system (Promega, Madison, WI) in the same wells.
HaCaT derived cell line KeratinoSens were dispensed at 1,500 cells/5uL/well in 1536-well white wall/solid bottom plates using a Multidrop Combi (ThermoFisher Scientific, Waltham, MA) dispenser. After the assay plates were incubated at 37 C/5% CO2 for 5 h, 23 nL of compounds dissolved in DMSO, positive controls or DMSO only was transferred to the assay plate by a pintool workstation (Kalypsys, San Diego, CA). The plates were incubated at 37 C/5% CO2 for 23 h, followed by addition of 1uL/well of CellTiter-Fluor reagent into the assay plates using a Flying Reagent Dispenser (Aurora Discovery, San Diego, CA) for cell viability readout that measures cytotoxicity. After 1 h incubation at 37 C/5% CO2 the fluorescence intensity was measured using a ViewLux (PerkinElmer, Shelton, CT) plate reader. Then 4uL/well of One-Glo were added using a Flying Reagent Dispenser. After the plates were incubated at room temperature for 30 min, the luminescence intensity in the assay plates was measured using ViewLux plate reader.
Potency is read from the fitted curve at half-maximal effect.

SMILES | Potency
CC1=CC(=O)c2ccccc2C1=O | 13.3 µM (active)
COc1cc(S(N)(=O)=O)cc(C(=O)O)c1OC | inactive
CCCC(=O)Nc1ccc(O)c(C(C)=O)c1 | inactive
COc1ccccc1/C=C/C=O | 54.5 µM (active)
OCc1ccccc1 | inactive and 9.69 µM (active)
O=C1CCCCC1 | inactive
CC(C)C(=O)c1ccccc1 | inactive
CC(=O)OCCCc1ccccc1 | inactive
CO[Si](CCCCl)(OC)OC | inactive
O=S(=O)(O)c1ccc(N=Nc2c(O)ccc3cc(S(=O)(=O)O)ccc23)cc1 | inactive
C=C[Si](OC(=C)C)(OC(=C)C)OC(=C)C | inactive
C=C(C)C(=O)NCCCN(C)C | inactive
Oc1ccc2c(c1)OC[C@@H](N1CCC(O)(c3ccc(F)cc3)CC1)[C@H]2O | inactive
CCCCCCCCOC(=O)CCCCCCCCC(=O)OCCCCCCCC | inactive
O=C(O)CCCCCCCCCCC(=O)O | inactive
CCC(C)(C)C1CCC(OC)CC1 (stereo not given) | inactive
CCN(CC)CCN | inactive
O=S(=O)(O)c1cccc2ccccc12 | inactive
Nc1ccccc1N | 31.4 µM (active) and 7.7 µM (active)
NCC1CCCC(CN)C1 (stereo not given) | inactive

SMILES | Potency
C=CCOCC(O)CO (stereo not given) | inactive
NC(=O)Cc1cccc(C(=O)c2ccccc2)c1N | inactive
C#CC(C)(O)CC(C)C (stereo not given) | inactive
CCCCCC(CC)OC(=O)CCCOc1ccc(Cl)cc1Cl (stereo not given) | inactive
CC/C=C\CC1=C(C)CCC1=O | inactive
NNC(=O)c1cccc(C(=O)NN)c1 | inactive
C1CN(CCOCCN2CCOCC2)CCO1 | inactive
O=C(O[C@@H]1Cc2c(O)cc(O)cc2O[C@@H]1c1cc(O)c(O)c(O)c1)c1cc(O)c(O)c(O)c1 | inactive
NC(=O)c1ncn([C@@H]2O[C@H](CO)[C@@H](O)[C@H]2O)c1O | inactive
CCN1CCc2nc(N)oc2CC1 | inactive
CCN[C@H]1CN(CCCOC)S(=O)(=O)c2sc(S(N)(=O)=O)cc21 | inactive
COc1ccc2nc(N)sc2c1 | inactive and 54.5 µM (active)
CC(=O)c1sc(C)nc1C | inactive
Cc1cc(C)c(C)c(O)c1 | inactive
Cc1ccc(C(C)(C)C)cc1 | inactive
O=c1n(CCO)c(=O)n(CCO)c(=O)n1CCO | inactive
C=C[C@H]1CN2CC[C@H]1C[C@H]2[C@H](O)c1ccnc2ccc(OC)cc12 | inactive
CC(=O)Nc1ncc([N+](=O)[O-])s1 | inactive
O=S(=O)(Oc1ccc(Cl)cc1Cl)c1ccccc1 | 69.8 µM (active)
Cc1cccc2c1ccc1ccccc12 | inactive
